Test [1] can be described thus: qHTS assay for small molecules that induce genotoxicity in human embryonic kidney cells expressing luciferase-tagged ATAD5 (AID 651632). Also: nearly all actives have a fitted effect of over 15% in size. Also: potency is read from the fitted curve at half-maximal effect. In a few lines:
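HEK293T cells carrying a luciferase reporter tagged to ATAD5 were exposed to compound or DMSO vehicle for 16 hr at 37C, 5% CO2. Amplite was added, and after 30 min at room temperature luciferase activity was read as a marker of ATAD5 induction.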
Background: qHTS replaces the single test concentration by a dilution series.

A short description of test [2]: qHTS assay for small molecule disruptors of the mitochondrial membrane potential - cell viability (AID 720634; calls by dose curve;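 also: human HepG2 liver cancer cells; % is scaled to controls: 0 for no effect and ±100 for the full control effect; nearly all actives have a fitted effect of over 20% in size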). Summed up: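 HepG2 cells seeded overnight at 37 C, then exposed to compound or DMSO for 1 hr at 37 C, 5% CO2. m-MPI dye added, then CellTiter-Glo for 30 min at room temperature; viability read as ATP luminescence.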
The nature of test [3]: qHTS assay for small molecule disruptors of the mitochondrial membrane potential (AID 720635). Also: potency is read from the fitted curve at half-maximal effect. Summed up: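 Mitochondrial membrane potential tracked with Mito-MPS dye, red aggregates (ex 540/em 590 nm) against green monomers (ex 490/em 535 nm). Compound treatment 1 hr at 37C, dye 30 min in HepG2.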
The nature of test [4]: qHTS assay to test for compound auto fluorescence at 590 nm (red) in HepG2 cells (AID 720674). Also: % is scaled to controls: 0 for no effect and ±100 for the full control effect. Summed up: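 We screened compounds on adherent HepG2 cells, incubating them for an hour at 37 C in 5% CO2 before reading emission at 590 nm under 540 nm excitation; values reflect equivalence to Rose Bengal sodium fluorescence.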
Test [5] is described as follows: qHTS assay to test for compound auto fluorescence at 535 nm (green) in HepG2 cells (AID 720675). Also: % is scaled to controls: 0 for no effect and ±100 for the full control effect.
The nature of test [6]: qHTS assay to test for compound auto fluorescence at 460 nm (blue) in HEK293 cells (AID 720678). Also: % is scaled to controls: 0 for no effect and ±100 for the full control effect. Summed up: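 Blue read-out at excitation 405 nm and emission 460 nm follows overnight compound exposure of HEK293 cells at 37C in 5% CO2. Activity is given as auto fluorescence equivalency to triamterene.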
Test [7] can be described thus: qHTS assay to test for compound auto fluorescence at 590 nm (red) in HEK293 cells (AID 720679). Also: % is scaled to controls: 0 for no effect and ±100 for the full control effect. Summed up:
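Red channel, Ex/Em 540/590nm; signal expressed as equivalency to Rose Bengal sodium. HEK293, 2,000 cells/well, 10% dialyzed FBS; 23 nL compound pinned after 4-5 hr attachment; overnight 37C/5% CO2 before reading.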

The nature of test [8]: qHTS assay to test for compound auto fluorescence at 535 nm (green) in HEK293 cells (AID 720680). Also: % is scaled to controls: 0 for no effect and ±100 for the full control effect.
A short description of test [9]: qHTS assay to test for compound auto fluorescence at 460 nm (blue) in HEK293 cell free culture (AID 720681). Also: % is scaled to controls: 0 for no effect and ±100 for the full control effect. Summed up: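 Blue fluorescence (Ex 405/Em 460 nm, triamterene-equivalent) was read immediately after pin transfer of compound or DMSO into medium (DMEM, 10% FBS) without cells.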
The nature of test [10]: qHTS assay to test for compound auto fluorescence at 535 nm (green) in HEK293 cell free culture (AID 720682). Also: % is scaled to controls: 0 for no effect and ±100 for the full control effect. In a few lines:
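Read-out: 485/535 nm fluorescence intensity, calibrated against fluorescein. Medium only (DMEM + 10% FBS, no cells); test compound or DMSO vehicle added by pintool before plate reading.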

Test [11] can be described thus: qHTS assay to test for compound auto fluorescence at 590 nm (red) in HEK293 cell free culture (AID 720683). Also: % is scaled to controls: 0 for no effect and ±100 for the full control effect. Summed up: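 Red-channel autofluorescence of compounds in culture medium (DMEM, 10% FBS), no cells, measured at 540/590 nm. Rose Bengal sodium is the reference fluorophore for equivalence.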
A short description of test [12]: qHTS assay to test for compound auto fluorescence at 590 nm (red) in HepG2 cell free culture (AID 720684). Also: % is scaled to controls: 0 for no effect and ±100 for the full control effect. In a few lines: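 Steps: dispense MEM/10% FBS medium, no cells; pin compound or DMSO vehicle; read red channel, Ex/Em 540/590 nm. Output given as Rose Bengal sodium equivalents.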
A short description of test [13]: qHTS assay to test for compound auto fluorescence at 460 nm (blue) in HepG2 cell free culture (AID 720685). Also: % is scaled to controls: 0 for no effect and ±100 for the full control effect. In a few lines:
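Compound (23 nL) or DMSO pinned into cell-free MEM with 10% FBS; blue fluorescence read at 405/460 nm excitation/emission, expressed as auto-fluorescence equivalency to triamterene.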

Test [14] is described as follows: qHTS assay to test for compound auto fluorescence at 460 nm (blue) in HepG2 cells (AID 720687). Also: % is scaled to controls: 0 for no effect and ±100 for the full control effect. In a few lines:
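Blue-channel autofluorescence (Ex/Em 405/460 nm, triamterene-equivalent) was measured after 1 hr compound exposure at 37 C, 5% CO2. Cells were HepG2, plated overnight at 37 C in MEM plus 10% FBS.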

In test [15] the target is Glucocorticoid receptor (Homo sapiens) (UniProt P04150). Kind of test: qHTS assay to identify small molecule agonists of the glucocorticoid receptor (GR) signaling pathway (AID 720691; active = well fitted activation curve with a large enough effect in the signal ratio in the repeat runs, not every such curve was filed as active; the % refers to the signal ratio; also: % is scaled to controls: 0 for no effect and ±100 for the full control effect). Particulars: GR-bla HeLa, beta-lactamase reporter ratio, 18 h; activation: at 62.4 µM (top of the series). In a few lines:
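GR-bla HeLa cells (beta-lactamase reporter under glucocorticoid response element) were plated 4 h at 37 C/5% CO2, given compounds in DMSO, and incubated 18 h at 37 C. LiveBLAzer B/G FRET substrate was added for 2 h at room temperature, then fluorescence intensity read.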

Test [16] in a line: qHTS assay for small molecules that induce genotoxicity in human embryonic kidney cells expressing luciferase-tagged ATAD5 - cell viability (AID 651634; calls by dose curve; also: nearly all actives have a fitted effect of over 25% in size; also: potency is read from the fitted curve at half-maximal effect). Summed up:
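HEK293T cells expressing luciferase-tagged ATAD5 were exposed to compound or DMSO for 15.5 hr at 37C, 5% CO2. Viability was then read as live-cell protease activity by CellTiter-Fluor fluorescence after 30 min at 37C.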

Test [17] in a line: qHTS assay to test for compound auto fluorescence at 535 nm (green) in HepG2 cell free culture (AID 720686). Also: % is scaled to controls: 0 for no effect and ±100 for the full control effect.
In test [18] the target is Glucocorticoid receptor (Homo sapiens) (UniProt P04150). Kind of test: qHTS assay to identify small molecule antagonists of the glucocorticoid receptor (GR) signaling pathway (AID 720692; active = well fitted inhibition curve with a large enough effect in the signal ratio in the repeat runs, not every such curve was filed as active; the % refers to the signal ratio; also: potency is read from the fitted curve at half-maximal effect). Summed up:
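GR-bla HeLa cells (beta-lactamase reporter under glucocorticoid response element) were pre-plated 4 h at 37 C, treated with compounds plus 5 nM dexamethasone (final) for 18 h, then read by LiveBLAzer B/G FRET fluorescence after 2 h.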

Test [19] can be described thus: qHTS assay for small molecule agonists of the p53 signaling pathway - cell viability (AID 651633; calls by dose curve; also: nearly all actives have a fitted effect of over 30% in size; also: potency is read from the fitted curve at half-maximal effect). In a few lines:
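Viability counter-read: CellTiter-Glo luminescence (30 min, room temperature) in the same p53RE-bla plates. These plates had been exposed to compounds for 16 h at 37 C.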

A number with no mark means an inactive call. Inconclusive results are not listed. The source made the active and inactive calls. Unless noted, calls follow the shape of the dose curve; as a rule, active = well fitted curve in the direction sought with a large enough effect in the repeat runs; inconclusive = weak or mixed curves; inactive = no such curve, though single readings can be large; an effect the other way counts as inactive or inconclusive.

Glucocorticoid receptor (Homo sapiens), sequence (P04150 whole entry, looked up): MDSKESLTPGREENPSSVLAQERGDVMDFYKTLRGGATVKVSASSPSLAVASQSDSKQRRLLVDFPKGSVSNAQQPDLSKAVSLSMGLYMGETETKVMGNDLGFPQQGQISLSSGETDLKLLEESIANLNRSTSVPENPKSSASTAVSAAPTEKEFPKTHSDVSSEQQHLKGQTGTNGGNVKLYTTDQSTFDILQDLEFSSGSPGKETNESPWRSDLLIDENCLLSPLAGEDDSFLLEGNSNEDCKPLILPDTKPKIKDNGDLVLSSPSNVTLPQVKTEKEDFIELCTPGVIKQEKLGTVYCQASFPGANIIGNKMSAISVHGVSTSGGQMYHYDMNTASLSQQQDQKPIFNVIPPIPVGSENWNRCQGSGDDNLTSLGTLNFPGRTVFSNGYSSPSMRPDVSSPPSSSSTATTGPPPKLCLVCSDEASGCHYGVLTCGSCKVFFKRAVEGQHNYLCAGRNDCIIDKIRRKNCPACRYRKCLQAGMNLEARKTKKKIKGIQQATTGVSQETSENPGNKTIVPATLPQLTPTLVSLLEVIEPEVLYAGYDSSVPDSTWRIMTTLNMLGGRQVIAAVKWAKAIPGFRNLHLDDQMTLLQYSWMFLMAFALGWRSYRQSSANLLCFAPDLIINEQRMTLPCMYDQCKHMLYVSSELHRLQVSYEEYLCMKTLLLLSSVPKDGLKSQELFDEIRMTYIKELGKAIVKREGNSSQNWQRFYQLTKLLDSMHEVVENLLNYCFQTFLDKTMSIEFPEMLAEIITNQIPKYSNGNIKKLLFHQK

As for `OCCCCCCCCCCCCBr`, the Potency entry in test [1], in test [2], in test [4], in [5], in test [6] and in test [7] was “inactive” each time. Besides, the Potency entry in [9], in test [11], in test [12], in test [13], in [14] and in test [15] was “inactive” in each case. The Potency in test [3] is 62.1 µM (active). Besides, the result in test [8] and in [10] was inactive.
For `Cc1[nH]nc2c1N=C(c1ccccc1Cl)c1cc([N+](=O)[O-])ccc1N2`, the Potency in test [1] was 1.93 µM (active); in test [16], 30.6 µM (active); in test [3], 3.06 µM (active). The Potency entry in [2], in [4], in [5], in [6], in test [7] and in test [11] was “inactive” throughout. For the same compound, the Potency result in test [12], in test [17] and in test [14] was “inactive” throughout. Also, the compound was classed as inactive in [8] and in test [10].
`CCCCCCCCCCCCCCCC[N+](C)(C)CCN(Cc1ccc(OC)cc1)c1ncccn1`: the Potency result in test [1], in test [16], in test [2], in test [15] and in test [18] was “inactive” in each case. Moreover, the Potency in test [3] is 11.4 µM (active). Besides, the fluorescence, relative to Rose Bengal in [4] was 0.0174% [at 18.6 µM]. In addition, the fluorescence, % of fluorescein control in test [5] was -0.0711% [at 18.6 µM]; in test [17], -0.0114% [at 18.6 µM]. Besides, in test [6], the fluorescence, % of triamterene was 0.0413% [at 18.6 µM]. The fluorescence, % of fluorescent control in [7] is -0.0306% [at 18.6 µM]; in test [9] it was -0.0676% [at 18.6 µM]; in test [11], -0.016% [at 18.6 µM]; in test [13], -0.0338% [at 18.6 µM]; in test [14] it was 0.0553% [at 18.6 µM]. Moreover, in test [8], the fluorescence, % of fluorescein is -0.0029% [at 18.6 µM]. For the same compound, the fluorescence, % of Rose Bengal in [12] is 0.665% [at 18.6 µM].
Regarding `c1cc(C(c2ccc(OCC3CO3)cc2)c2ccc(OCC3CO3)cc2)ccc1OCC1CO1` (stereo unspecified), the Potency entry in test [1], in test [19], in test [4], in test [5], in test [6] and in [7] was “inactive” throughout. The Potency result in test [9], in test [11], in [12], in [13], in [17] and in test [14] was “inactive” in each case. In [15], the Potency result is “inactive”. The call in [8] and in test [10] was inactive. In addition, in test [18], the Potency was 49 µM (active).
`CCC1=C[C@@H]2CN(C1)Cc1c([nH]c3ccccc13)[C@@](C(=O)OC)(c1cc3c(cc1OC)N(C)[C@H]1[C@@](O)(C(=O)OC)[C@H](OC(C)=O)[C@]4(CC)C=CCN5CC[C@]31[C@@H]54)C2`: the Potency in test [1] is 2.37 µM (active); in test [16], 1.19 µM (active). In addition, the Potency entry in [2], in test [4], in test [6], in test [9], in [11] and in test [12] was “inactive” throughout. For the same compound, the Potency result in test [13], in [17], in test [14] and in test [15] was “inactive” each time. In addition, the result in test [8] and in test [10] was inactive.
Regarding `Oc1ccc(C2(c3ccc(O)cc3)CC3CC2C2CCCC32)cc1` (stereo unspecified), the Potency entry in test [1], in [2], in test [4], in [5], in test [6] and in test [7] was “inactive” each time. Besides, the Potency result in test [9], in test [11], in test [13], in [17] and in [14] was “inactive” throughout. For the same compound, the Potency in test [19] was 58.7 µM (active); in test [3], 33 µM (active); in [18], 18.7 µM (active). In addition, the result in test [8] and in test [10] was inactive.
Turning to `CCOc1nc2cccc(C(=O)OC(C)OC(=O)OC3CCCCC3)c2n1Cc1ccc(-c2ccccc2-c2nn[nH]n2)cc1` (stereo unspecified), the Potency entry in test [1], in test [4], in test [6], in test [7], in [9] and in test [11] was “inactive” each time. Besides, the Potency result in test [12], in test [13], in test [17] and in [14] was “inactive” in each case. For the same compound, the Potency in [19] is 12.2 µM (active); in [3], 13.7 µM (active). The compound was classed as inactive in [8] and in [10].

(Values after PubChem BioAssay (Tox21).)
